How the values were obtained:
Experiment in all cases: log2 ratio of Biotin-Ahx-Ub-VS probe labelling (fragment/DMSO); higher = less target engagement (more negative = stronger competition), active = hit call of the paper (q ≤ 0.05, log2 ratio ≤ -1)
Details in all cases: compound concentration: 200 uM; treatment time: 3 h
USP34 = USP34 (UniProt Q70CQ2)
How it was run: (§1)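 HEK293T lysate, 495 µg per sample in Tris/CHAPS/IGEPAL buffer with protease inhibitors, was treated in triplicate with fragment at 200 µM or vehicle for 3 h and then with Biotin-Ahx-Ub-VS at 0.5 µM final for 1 h. Labelled DUBs were NeutrAvidin-enriched, digested with LysC and trypsin, and run by diaPASEF LC-MS/MS. Spectronaut label-free quantities were global-median-normalised, and values are average log2 fragment/vehicle ratios by unpaired t-test on proteins with ≥2 unique peptides.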

USP36 = biological target: T1, USP36 (UniProt Q9P275)
T1 sequence (whole entry): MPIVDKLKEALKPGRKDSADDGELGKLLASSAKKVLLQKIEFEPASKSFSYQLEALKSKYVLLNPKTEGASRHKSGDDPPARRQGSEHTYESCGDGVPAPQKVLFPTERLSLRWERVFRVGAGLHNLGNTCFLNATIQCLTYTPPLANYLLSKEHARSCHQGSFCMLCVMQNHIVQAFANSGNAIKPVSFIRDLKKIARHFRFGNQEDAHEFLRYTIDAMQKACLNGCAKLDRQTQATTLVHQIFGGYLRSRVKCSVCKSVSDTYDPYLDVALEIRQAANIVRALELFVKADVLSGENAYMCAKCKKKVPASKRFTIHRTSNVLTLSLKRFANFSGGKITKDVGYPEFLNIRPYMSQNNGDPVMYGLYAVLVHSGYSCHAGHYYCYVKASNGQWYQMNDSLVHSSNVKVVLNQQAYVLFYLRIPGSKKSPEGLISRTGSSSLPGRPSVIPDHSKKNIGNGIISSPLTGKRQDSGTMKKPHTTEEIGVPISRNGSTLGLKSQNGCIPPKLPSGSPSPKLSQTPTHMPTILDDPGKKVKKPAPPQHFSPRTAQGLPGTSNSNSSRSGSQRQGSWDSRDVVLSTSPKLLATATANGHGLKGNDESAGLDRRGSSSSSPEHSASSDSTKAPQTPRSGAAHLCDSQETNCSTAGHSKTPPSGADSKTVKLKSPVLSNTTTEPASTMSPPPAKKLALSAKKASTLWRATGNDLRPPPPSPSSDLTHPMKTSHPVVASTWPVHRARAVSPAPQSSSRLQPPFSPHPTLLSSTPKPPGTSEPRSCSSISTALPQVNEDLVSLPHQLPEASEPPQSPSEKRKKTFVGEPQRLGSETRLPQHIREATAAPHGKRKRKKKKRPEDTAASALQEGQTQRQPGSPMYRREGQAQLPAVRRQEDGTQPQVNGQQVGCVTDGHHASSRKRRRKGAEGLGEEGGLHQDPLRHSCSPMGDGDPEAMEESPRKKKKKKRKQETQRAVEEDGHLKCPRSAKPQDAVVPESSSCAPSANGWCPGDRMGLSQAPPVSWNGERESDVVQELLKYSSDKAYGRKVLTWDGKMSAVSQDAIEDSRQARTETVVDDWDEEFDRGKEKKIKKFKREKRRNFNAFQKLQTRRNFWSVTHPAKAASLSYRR
How it was run: as §1

USP38 = biological target: T2, USP38 (UniProt Q8NB14)
T2 sequence (whole entry): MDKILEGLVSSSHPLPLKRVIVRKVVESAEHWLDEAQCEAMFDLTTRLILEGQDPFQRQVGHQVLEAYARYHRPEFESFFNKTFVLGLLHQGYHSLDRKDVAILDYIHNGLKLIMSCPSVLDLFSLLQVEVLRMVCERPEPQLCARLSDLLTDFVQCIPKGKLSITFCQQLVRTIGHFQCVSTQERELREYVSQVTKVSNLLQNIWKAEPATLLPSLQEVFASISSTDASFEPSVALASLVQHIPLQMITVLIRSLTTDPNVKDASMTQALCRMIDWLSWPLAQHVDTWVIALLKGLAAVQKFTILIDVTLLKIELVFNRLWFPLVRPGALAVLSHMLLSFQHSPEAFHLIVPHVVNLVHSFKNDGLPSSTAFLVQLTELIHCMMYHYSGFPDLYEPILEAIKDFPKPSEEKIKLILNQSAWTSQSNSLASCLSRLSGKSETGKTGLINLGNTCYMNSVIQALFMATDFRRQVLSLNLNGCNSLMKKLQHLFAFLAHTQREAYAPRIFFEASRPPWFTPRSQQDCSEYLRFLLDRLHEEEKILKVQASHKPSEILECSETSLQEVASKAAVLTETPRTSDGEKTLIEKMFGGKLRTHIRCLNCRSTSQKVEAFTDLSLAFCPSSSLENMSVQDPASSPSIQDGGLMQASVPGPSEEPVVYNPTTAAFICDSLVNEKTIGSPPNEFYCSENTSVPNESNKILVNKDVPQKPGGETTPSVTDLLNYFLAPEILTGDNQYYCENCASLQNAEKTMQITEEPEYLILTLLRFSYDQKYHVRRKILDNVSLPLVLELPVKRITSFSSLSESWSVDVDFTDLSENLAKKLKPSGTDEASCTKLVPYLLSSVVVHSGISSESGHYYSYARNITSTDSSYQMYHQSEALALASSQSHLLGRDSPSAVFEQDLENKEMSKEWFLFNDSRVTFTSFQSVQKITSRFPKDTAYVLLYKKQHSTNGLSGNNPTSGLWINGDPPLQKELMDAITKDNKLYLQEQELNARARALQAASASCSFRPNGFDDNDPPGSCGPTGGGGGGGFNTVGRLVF
How it was run: as §1

USP39 = biological target: T3, USP39 (UniProt Q53GS9)
T3 sequence (whole entry): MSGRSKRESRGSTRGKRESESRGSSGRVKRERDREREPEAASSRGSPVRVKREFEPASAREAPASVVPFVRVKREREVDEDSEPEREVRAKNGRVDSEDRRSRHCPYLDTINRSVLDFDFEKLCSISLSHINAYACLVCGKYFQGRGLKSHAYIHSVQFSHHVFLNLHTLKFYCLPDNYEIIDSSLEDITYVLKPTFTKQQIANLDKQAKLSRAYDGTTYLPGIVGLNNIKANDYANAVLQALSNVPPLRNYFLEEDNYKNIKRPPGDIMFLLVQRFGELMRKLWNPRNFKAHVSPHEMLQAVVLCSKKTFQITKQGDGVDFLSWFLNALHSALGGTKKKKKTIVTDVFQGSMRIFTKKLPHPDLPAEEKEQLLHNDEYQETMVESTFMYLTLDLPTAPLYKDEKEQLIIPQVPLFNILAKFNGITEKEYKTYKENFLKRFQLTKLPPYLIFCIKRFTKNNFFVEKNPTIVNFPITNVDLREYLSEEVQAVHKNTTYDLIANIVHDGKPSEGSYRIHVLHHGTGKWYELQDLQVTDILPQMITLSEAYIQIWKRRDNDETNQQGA
How it was run: as §1

USP4 = biological target: T4, USP4 (UniProt Q13107)
T4 sequence (whole entry): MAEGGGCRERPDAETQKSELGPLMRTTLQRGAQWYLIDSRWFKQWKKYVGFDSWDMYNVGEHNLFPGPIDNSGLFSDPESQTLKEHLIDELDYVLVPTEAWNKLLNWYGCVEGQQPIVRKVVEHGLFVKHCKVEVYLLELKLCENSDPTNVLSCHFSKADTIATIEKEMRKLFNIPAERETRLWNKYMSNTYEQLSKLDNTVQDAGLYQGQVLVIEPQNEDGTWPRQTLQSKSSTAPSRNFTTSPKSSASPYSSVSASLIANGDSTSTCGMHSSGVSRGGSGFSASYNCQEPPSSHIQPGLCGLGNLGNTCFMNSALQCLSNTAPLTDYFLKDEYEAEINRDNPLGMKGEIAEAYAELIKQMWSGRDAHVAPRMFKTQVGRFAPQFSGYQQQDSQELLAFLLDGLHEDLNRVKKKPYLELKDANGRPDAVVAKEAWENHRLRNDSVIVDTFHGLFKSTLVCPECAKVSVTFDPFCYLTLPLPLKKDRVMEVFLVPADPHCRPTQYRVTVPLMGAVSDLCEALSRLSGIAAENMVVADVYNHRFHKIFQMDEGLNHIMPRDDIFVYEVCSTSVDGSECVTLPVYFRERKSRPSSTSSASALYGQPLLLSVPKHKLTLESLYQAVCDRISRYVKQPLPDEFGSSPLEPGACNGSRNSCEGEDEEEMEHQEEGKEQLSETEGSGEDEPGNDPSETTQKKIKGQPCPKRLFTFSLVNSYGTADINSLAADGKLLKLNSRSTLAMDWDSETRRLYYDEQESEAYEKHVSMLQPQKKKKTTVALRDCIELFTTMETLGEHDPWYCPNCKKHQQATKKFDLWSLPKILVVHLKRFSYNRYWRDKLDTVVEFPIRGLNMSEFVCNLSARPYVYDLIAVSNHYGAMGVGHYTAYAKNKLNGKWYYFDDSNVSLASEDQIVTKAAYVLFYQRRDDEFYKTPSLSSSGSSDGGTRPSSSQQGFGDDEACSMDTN
How it was run: as §1

Measured: log2 ratio of Biotin-Ahx-Ub-VS probe labelling

Sequence of USP34 (Q70CQ2 whole entry, the tested form may be a part): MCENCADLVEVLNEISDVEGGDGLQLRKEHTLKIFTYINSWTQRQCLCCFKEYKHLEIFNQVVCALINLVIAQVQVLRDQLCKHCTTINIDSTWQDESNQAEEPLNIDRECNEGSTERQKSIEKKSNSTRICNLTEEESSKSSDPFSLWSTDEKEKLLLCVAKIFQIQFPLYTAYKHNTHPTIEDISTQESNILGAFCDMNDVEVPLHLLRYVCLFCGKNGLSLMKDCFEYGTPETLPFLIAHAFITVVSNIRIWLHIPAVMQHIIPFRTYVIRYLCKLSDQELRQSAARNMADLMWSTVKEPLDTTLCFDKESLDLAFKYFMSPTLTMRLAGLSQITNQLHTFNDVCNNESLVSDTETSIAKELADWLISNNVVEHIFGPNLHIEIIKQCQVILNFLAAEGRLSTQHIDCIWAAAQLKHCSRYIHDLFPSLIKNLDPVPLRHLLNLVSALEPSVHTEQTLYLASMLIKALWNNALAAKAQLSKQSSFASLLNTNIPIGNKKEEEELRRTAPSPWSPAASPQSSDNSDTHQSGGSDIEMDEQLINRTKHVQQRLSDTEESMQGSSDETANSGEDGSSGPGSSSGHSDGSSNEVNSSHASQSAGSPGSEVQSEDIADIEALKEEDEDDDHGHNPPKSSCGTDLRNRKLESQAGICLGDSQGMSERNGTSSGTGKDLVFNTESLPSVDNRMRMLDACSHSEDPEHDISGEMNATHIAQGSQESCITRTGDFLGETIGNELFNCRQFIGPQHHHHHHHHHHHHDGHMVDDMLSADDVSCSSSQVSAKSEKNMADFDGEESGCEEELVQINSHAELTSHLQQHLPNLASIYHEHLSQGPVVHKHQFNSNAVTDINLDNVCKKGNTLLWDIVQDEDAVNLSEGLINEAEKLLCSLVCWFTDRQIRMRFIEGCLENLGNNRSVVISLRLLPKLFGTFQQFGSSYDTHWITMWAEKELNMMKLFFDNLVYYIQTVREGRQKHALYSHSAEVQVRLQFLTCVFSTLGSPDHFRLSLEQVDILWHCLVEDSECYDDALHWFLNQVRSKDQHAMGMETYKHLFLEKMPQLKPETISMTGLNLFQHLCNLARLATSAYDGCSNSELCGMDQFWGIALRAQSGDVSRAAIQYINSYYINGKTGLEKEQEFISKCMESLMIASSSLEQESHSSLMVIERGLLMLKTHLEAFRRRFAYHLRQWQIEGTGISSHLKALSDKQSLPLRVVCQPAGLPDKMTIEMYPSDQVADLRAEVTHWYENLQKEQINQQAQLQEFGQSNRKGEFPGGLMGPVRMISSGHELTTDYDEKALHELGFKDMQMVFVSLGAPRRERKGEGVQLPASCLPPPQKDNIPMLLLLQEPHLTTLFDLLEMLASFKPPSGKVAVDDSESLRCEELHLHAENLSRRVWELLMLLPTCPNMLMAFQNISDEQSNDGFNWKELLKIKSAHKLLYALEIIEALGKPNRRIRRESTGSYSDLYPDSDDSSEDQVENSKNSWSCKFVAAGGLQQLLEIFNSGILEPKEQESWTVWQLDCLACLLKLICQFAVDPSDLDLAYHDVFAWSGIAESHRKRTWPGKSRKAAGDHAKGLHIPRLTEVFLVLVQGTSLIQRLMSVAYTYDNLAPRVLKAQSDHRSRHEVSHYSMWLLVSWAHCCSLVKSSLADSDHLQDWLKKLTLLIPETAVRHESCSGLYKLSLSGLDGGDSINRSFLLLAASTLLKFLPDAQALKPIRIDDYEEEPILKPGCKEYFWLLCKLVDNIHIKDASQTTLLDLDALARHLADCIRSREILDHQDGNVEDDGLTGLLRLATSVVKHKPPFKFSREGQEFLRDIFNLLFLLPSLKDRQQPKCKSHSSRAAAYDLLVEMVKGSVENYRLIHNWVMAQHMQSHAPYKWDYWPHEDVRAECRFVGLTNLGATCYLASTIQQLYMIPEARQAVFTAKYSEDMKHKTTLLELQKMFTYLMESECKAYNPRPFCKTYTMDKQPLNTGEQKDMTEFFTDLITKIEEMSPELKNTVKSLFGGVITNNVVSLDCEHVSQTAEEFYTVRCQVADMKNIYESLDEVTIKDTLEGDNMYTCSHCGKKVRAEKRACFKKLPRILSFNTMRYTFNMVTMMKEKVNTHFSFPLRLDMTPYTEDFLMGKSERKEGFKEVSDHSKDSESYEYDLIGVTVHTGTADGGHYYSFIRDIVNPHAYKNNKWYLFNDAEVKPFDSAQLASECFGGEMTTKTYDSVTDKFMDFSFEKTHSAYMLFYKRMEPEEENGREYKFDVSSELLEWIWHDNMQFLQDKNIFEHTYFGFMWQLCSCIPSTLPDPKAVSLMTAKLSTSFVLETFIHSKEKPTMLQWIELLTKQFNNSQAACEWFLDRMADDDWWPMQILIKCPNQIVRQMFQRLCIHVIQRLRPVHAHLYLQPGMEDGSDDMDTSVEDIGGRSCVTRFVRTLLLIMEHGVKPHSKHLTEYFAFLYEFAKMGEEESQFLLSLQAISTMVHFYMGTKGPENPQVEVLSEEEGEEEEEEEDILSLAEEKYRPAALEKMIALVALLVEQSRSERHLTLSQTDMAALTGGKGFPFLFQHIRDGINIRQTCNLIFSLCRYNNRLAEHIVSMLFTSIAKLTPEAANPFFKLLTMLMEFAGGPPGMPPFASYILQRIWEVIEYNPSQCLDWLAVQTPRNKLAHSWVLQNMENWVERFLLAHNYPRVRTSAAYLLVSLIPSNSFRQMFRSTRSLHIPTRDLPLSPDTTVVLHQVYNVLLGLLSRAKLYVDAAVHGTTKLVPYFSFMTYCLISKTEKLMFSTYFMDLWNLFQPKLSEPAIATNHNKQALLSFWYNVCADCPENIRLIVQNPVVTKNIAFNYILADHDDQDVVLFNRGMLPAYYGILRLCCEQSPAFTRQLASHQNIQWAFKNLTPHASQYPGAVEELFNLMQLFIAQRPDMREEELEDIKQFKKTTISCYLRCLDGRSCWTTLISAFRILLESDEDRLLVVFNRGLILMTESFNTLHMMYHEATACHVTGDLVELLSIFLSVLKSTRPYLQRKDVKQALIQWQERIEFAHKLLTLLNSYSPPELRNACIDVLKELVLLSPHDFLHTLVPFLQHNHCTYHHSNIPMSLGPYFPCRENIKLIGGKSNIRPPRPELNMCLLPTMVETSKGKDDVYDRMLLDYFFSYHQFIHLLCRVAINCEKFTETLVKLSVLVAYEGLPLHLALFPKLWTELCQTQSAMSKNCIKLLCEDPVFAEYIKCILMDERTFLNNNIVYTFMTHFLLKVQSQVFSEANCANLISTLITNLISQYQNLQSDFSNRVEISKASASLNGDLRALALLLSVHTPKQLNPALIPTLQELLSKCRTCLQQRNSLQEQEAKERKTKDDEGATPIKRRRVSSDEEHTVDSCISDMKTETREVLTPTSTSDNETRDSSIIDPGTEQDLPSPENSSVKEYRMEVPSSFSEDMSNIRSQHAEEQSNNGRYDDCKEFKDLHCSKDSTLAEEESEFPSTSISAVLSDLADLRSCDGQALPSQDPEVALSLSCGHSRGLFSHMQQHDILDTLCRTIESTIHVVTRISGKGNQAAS

O=C(CCl)NC1CCC(C(F)(F)F)CC1 (stereo not given)
inactive: USP34 -0.186 | USP36 -0.0199 | USP38 0.115 | USP39 0.207 | USP4 -0.24
